Data from PubChem BioAssay (NCI).
“And” between values parts separate entries of the source, which are not always exact repeats. Identical values can stand only once. This is part of a sample that, as a whole, favours compounds with a hit. Of some 83,000 tested, about 20% had one in any assay.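 Cells were grown in 96-well plates and exposed to the test compound at a single concentration for 48 hours; results are reported as percent growth, with values below 10 considered active.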 Values without a mark were called inactive. The source made the active and inactive calls.

Key:
Assay in all cases: NCI-60 one-dose screen, 48 h (100 = growth as untreated, 0 = no growth, -100 = all killed)
Conditions in all cases: 10 µM unless noted
[1] = test system: NCI-H23 lung
[2] = test system: NCI-H226 lung
[3] = test system: NCI-H322M lung
[4] = test system: HOP-62 NSCLC
[5] = test system: NCI-H460 lung
[6] = test system: HOP-92 NSCLC
[7] = test system: NCI-H522 lung
[8] = test system: A549/ATCC NSCLC
[9] = test system: 786-0 renal
[10] = test system: COLO 205 colon

Structure (SMILES) | growth [1] | growth [2] | growth [3] | growth [4] | growth [5] | growth [6] | growth [7] | growth [8] | growth [9] | growth [10]
O=c1c2cc(-c3ccc(F)cc3F)ccc2n(O)c(=O)n1-c1cccc(C(F)(F)F)c1 | -2.77% (active) | 14.3% | 5.99% (active) | -9.23% (active) | 6.68% (active) | -30% (active) | -14.2% (active) | 6.74% (active) | 30.9% | 73.9%
COC(=O)N1CCN(CCNCc2ccc(NC(=O)c3ccc(C)c(C#Cc4cnc5cccnn45)c3)cc2C(F)(F)F)CC1 | 36.2% | 31.1% | 75.3% | 24.9% | 22.2% | 12.2% | 30.2% | 27.9% | 38.2% | 2.48% (active)
CCc1cc(OC(=O)N2CCC(N3CCCCC3)CC2)ccc1Nc1cc(-c2ccc(-n3cccn3)cc2)[nH]n1 | 80.3% | 77.9% | 101% | 66.3% | -15.5% (active) | 103% | 96.2% | 53.8% | 58% | 60.1%
CC(C)(C)c1cc(NC(=O)Nc2ccc(-c3cn4c5c(sc4n3)CCc3cn(CCCN4CCCCC4)cc3-5)cc2)no1 | -84.2% (active) | 92.6% | -78.8% (active) | -50.3% (active) | -69.1% (active) | 75.4% | -55.3% (active) | -79.6% (active) | -98.1% (active) | 5.79% (active)
CC[C@H](CC[C@@H](C)[C@H]1CC[C@H]2[C@@H]3CC(=O)C4=CC(=O)/C(=C/c5ccc([N+](=O)[O-])cc5)C[C@]4(C)[C@H]3CC[C@]12C)C(C)C | 103% | 103% | 103% | 104% | 106% | 114% | 97.4% | 99% | 99% | 118%
CC(=O)N1N=C(c2cc3ccccc3oc2=O)CC1c1cn(-c2ccccc2)nc1-c1ccc(C)cc1 (stereo not given) | 100% | 94.8% | 101% | 93% | 104% | 105% | 97.4% | 97.3% | 103% | 103%
C/C(=C(\c1ccc(O)cc1)c1ccc(OCCN2CCCCCC2)cc1)c1ccc(Cl)cc1 | -80.3% (active) | -64.1% (active) | -18.9% (active) | -82.5% (active) | -55.9% (active) | -86.8% (active) | -86.9% (active) | -72.4% (active) | -77.4% (active) | -63.4% (active)
Cc1ccc(C)c(NC2=C(Cl)C(=O)c3nc(C)ccc3C2=O)c1 | -38% (active) | 10.5% | 24.2% | 7.19% (active) | 48.9% | -13.8% (active) | -35.9% (active) | 31% | 4.67% (active) | 107%
Cc1nc(/N=C(N)/N=C(\N)c2cccc(Br)c2)sc1C | 59.7% | 73.1% | 86.2% | 50% | 30.1% | 88% | 45.7% | 56.8% | 75.2% | 55.6%
CS(=O)(=O)c1ccc(/C(=N/N=C(N)N)c2ccc(F)cc2)cc1 | 88.3% | 91% | 119% | 95.7% | 92.7% | 94.4% | 81.2% | 80.8% | 76.9% | 88%
C#CCOc1cccc(-c2nc(N)nc(Nc3ccccc3SSc3ccccc3Nc3nc(N)nc(-c4cccc(OCC#C)c4)n3)n2)c1 | -6.17% (active) | 1.74% (active) | 80.9% | -63.2% (active) | -15.7% (active) | 87.6% | 79.8% | -39.7% (active) | 96.9% | 114%
C#CCOc1ccccc1/C=N/Nc1nc(-c2ccc(Cl)cc2)cs1 | 83.3% | 82.8% | 90.6% | 96% | 97.7% | 88.2% | 87.8% | 101% | 102% | 109%
Fc1cccc(Cl)c1/C=N/Nc1nc(N/N=C/c2c(F)cccc2Cl)nc(N2CCCCC2)n1 | 44.8% | 53.9% | 35.8% | 25.9% | 19.9% | -1.32% (active) | 10.4% | 21.6% | 28.3% | -16.7% (active)
CCC(=C(c1ccc(OCCN2CCCCCC2)cc1)c1ccc(OCCN2CCCCCC2)cc1)c1ccc(Cl)cc1 | 19.4% | 52.1% | 18% | 58.2% | -39.7% (active) | 32.3% | -5.58% (active) | -21.3% (active) | -81.1% (active) | -57.7% (active)
NCCNC(=O)c1cccc(COc2ccccc2NC(=O)c2cc(Br)c(Br)[nH]2)c1 | 84.1% | 95.4% | 99.7% | 105% | 99.4% | 107% | 93.2% | 96.7% | 78.9% | 110%
COc1cc(-c2nc(-c3ccccc3)[nH]c2-c2ccnc(NCCCNS(=O)(=O)c3ccc(C(F)(F)F)cc3)n2)ccc1Cl | 30.8% and 57% | 36.2% and 51.7% | 82.2% and 76.4% | 88.3% and 55.4% | 14.3% and 26.7% | 41.3% and 49.4% | 60.6% and 26.8% | 31% and 29.3% | 33.3% and 35.6% | 48.8% and 11.1%
Cc1cc2nc3c4cc(C#N)ccc4n(CCN(C)C)c3nc2cc1C | -35% (active) | -21.5% (active) | -0.486% (active) | 4.29% (active) | -42.3% (active) | -19.1% (active) | -52.1% (active) | -67.2% (active) | 6.69% (active) | -82.7% (active)
CCCCc1nc2c(N)nc3ccccc3c2n1Cc1cccc(CN)c1 | 72.6% | 87.1% | 81.2% | 57.3% | 19.7% | -0.82% (active) | 72.7% | 69.5% | 66.7% | 44%
O=C(COc1ccc(/C=C2\C(=O)Nc3cc(Cl)ccc32)cc1)Nc1ccc(Cl)cc1 | 79.9% | 79.1% | 74.4% | 76.7% | 73.4% | 90.8% | 45.7% | 68.8% | 90.7% | 81.3%
COC(=O)c1cccc(NC2=C(Cl)C(=O)c3nc(C)ccc3C2=O)c1 | 53.1% | 87% | 103% | 113% | 101% | 121% | 65.1% | 102% | 98.2% | 116%
O=c1oc2ccc(-c3ccc(F)cc3F)cc2c(=O)n1-c1ccc(Br)cc1F | 60% | 77.8% | 71.7% | 82.9% | 45.9% | -19.3% (active) | 12.1% | 84.4% | 95.2% | 121%
CCOC(=O)c1cccnc1Nc1ccc(NC(=O)Nc2ccc(Cl)c(C(F)(F)F)c2)cc1 | 10.1% | 52.4% | 68.9% | 54.1% | 17.2% | -8.46% (active) | 21% | 42.8% | 68% | 31.7%
COC(=O)CCSC1=C(C)C(=O)c2ccccc2C1=O | 71.3% | 86.7% | 99% | 107% | 101% | 88.6% | 62.4% | 106% | 103% | 120%
Cn1c(SCC(=O)c2ccc(F)cc2)nc2ccccc2c1=O | 84.5% | 93% | 99.8% | 93.6% | 101% | 61.3% | 83.9% | 104% | 96.8% | 123%
C#CCN(C)CCCOc1ccc(NC(=O)CCCCCCCCC(=O)NO)cc1Cl | 54.2% | 73.2% | 92.2% | 77.6% | 81.8% | 64.8% | 51.9% | 72.9% | 87.9% | 76.1%
CC/C(=C(/c1ccc(Cl)cc1)c1ccc(OCCN)cc1)c1ccccc1 | 96% | 105% | 108% | 116% | 60.2% | 103% | 98.1% | 86.2% | 87.9% | 18%
